# Test results: PubChem BioAssay (NCI)
# Compounds without any hit were thinned out: in the full panel of roughly 79,000, 15% have a hit. Values without a mark were called inactive. Activity calls are given as the source filed them. No stated cut-off is given here; in the data, active means growth inhibition above about 70%; inactive means the rest.
# Legend:
# [1] = NCI Yeast Anticancer Drug Screen. Data for the rad50 strain (AID 155);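 further: 0% = growth of vehicle-only cultures of the same strain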; settings: S. cerevisiae rad50 strain growth inhibition, stronger effect = higher value
# How it was run: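 Genetically altered yeast (DNA repair pathway); compound treatment; growth inhibition vs vehicle ctrl.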
# [2] = NCI Yeast Anticancer Drug Screen. Data for the mec2-1 strain (AID 157); settings: S. cerevisiae mec2-1 strain, stronger effect = higher value
# How it was run: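 Cells of the genetically defined mec2-1 yeast strain are incubated with test compound. Inhibition of growth is calculated against vehicle-treated controls.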
# [3] = NCI Yeast Anticancer Drug Screen. Data for the sgs1 mgt1 strain (AID 161);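 further: 0% = growth of cultures given vehicle only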; settings: S. cerevisiae sgs1 mgt1 strain, stronger effect = higher value
# How it was run: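 Inhibition of yeast growth, normalised to vehicle-treated controls, is reported for a strain bearing genetic alterations in DNA damage repair.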
# [4] = NCI Yeast Anticancer Drug Screen. Data for the cln2 rad14 strain (AID 165);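 further: 0% = growth equal to vehicle treated cultures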; settings: S. cerevisiae cln2 rad14 strain, stronger effect = higher value
# How it was run: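 The screen exposed genetically defined yeast (cln2 rad14) to test compounds and scored growth inhibition relative to vehicle-treated controls.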
# [5] = NCI Yeast Anticancer Drug Screen. Data for the bub3 strain (AID 167); settings: S. cerevisiae bub3 mutant strain, stronger effect = higher value
# How it was run: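 Yeast carrying a defined mutation is treated with each compound, and growth is compared with that of vehicle-exposed cells to give inhibition.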
# [6] = NCI Yeast Anticancer Drug Screen. Data for the mlh1 rad18 strain (AID 175); settings: S. cerevisiae mlh1 rad18 strain growth inhibition, stronger effect = higher value
# How it was run: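 Compound-treated yeast growth, normalised to vehicle controls. Strain bears defined DNA repair mutations.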
# [7] = at 5.0 µM (retest, dose inferred, filed as 0.5)
# [8] = at 50.0 µM (retest, dose inferred, filed as 5.0)
SMILES,"growth inhibition [1, 7]","growth inhibition [1, 8]",growth inhibition ([1]; at 50.0 µM),"growth inhibition [2, 7]","growth inhibition [2, 8]",growth inhibition ([2]; at 50.0 µM),"growth inhibition [3, 7]","growth inhibition [3, 8]",growth inhibition ([3]; at 50.0 µM),"growth inhibition [4, 7]","growth inhibition [4, 8]",growth inhibition ([4]; at 50.0 µM),"growth inhibition [5, 7]","growth inhibition [5, 8]",growth inhibition ([5]; at 50.0 µM),"growth inhibition [6, 7]","growth inhibition [6, 8]",growth inhibition ([6]; at 50.0 µM)
CCCCCCCCCCCCCCCBr,-27%,4%,10.7%,-9%,12%,49.6%,-10%,6%,-9.7%,-5%,-5%,85.5% (active),2%,-2%,80.7% (active),5%,18%,92.8% (active)
CCOC(=O)Cc1csc(/C=C/c2ccc(OC)c(OC)c2)n1,-15%,8%,17.2%,-1%,20%,11.8%,-13%,14%,6.9%,3%,37%,-37.2%,7%,8%,-12.7%,1%,18%,21.4%
CN(C)C(=S)NC(=S)Nc1ccc2ccccc2c1,5%,88% (active),62.8%,17%,89% (active),40.9%,34%,82% (active),66.2%,8%,87% (active),46.5%,2%,92% (active),57.4%,12%,92% (active),73.3% (active)
CC(C)c1cccc2sc(NC(=O)C(=O)C(C#N)c3cccc4ccccc34)nc12 (centres undefined),0%,14%,19.2%,3%,15%,-9.55%,2%,10%,0.25%,3%,8%,13.2%,3%,5%,5.05%,3%,9%,12.2%
C/C=C/C=C1\C=Cc2c(C(=O)OC)coc(=O)c21,-9%,85% (active),92% (active),14%,91% (active),94.2% (active),7%,85% (active),76.3% (active),-9%,76% (active),62.8%,15%,96% (active),94% (active),14%,97% (active),95% (active)
CC1(C)OC2OC(/C=C/[N+](=O)[O-])C3OC(C)(C)OC3C2O1 (centres undefined),20%,98% (active),8.25%,3%,98% (active),10.9%,-17%,97% (active),13.2%,17%,99% (active),5.45%,-9%,97% (active),4.75%,17%,97% (active),27.4%
Cc1ccc(NC(=O)CC2SC(=Nc3ccc(Cl)cc3)NC2=O)cc1C (centres undefined),79% (active),-11%,99.2% (active),57%,5%,99.5% (active),65%,0%,99.3% (active),41%,18%,98.3% (active),89% (active),11%,99.1% (active),31%,12%,99.2% (active)
O=C(CCBr)NC(=O)Oc1cccc2ccccc12,1%,17%,87.2% (active),1%,29%,97.2% (active),5%,55%,91.3% (active),4%,11%,28.1%,-8%,18%,85.6% (active),2%,65%,95.3% (active)
COc1ccc(C=O)cc1C[P+](c1ccccc1)(c1ccccc1)c1ccccc1,46%,97% (active),98% (active),38%,99% (active),97.6% (active),51%,99% (active),98.4% (active),13%,94% (active),98.3% (active),54%,98% (active),97.5% (active),39%,94% (active),97.9% (active)
CN(C)C(=S)N1C(=S)N(c2ccccc2)C(=Nc2ccccc2)C1=Nc1ccccc1,-25%,-4%,49.4%,-9%,-11%,-23.6%,-3%,-12%,-5%,-18%,-12%,-18.3%,-13%,-8%,-30.1%,-20%,-24%,-7.7%
Cc1[nH]nc(C(F)(F)F)c1N=NN1CCOCC1,62%,99% (active),99.2% (active),89% (active),99% (active),99.7% (active),55%,99% (active),99.5% (active),47%,99% (active),99.5% (active),19%,99% (active),99.4% (active),79% (active),99% (active),99.5% (active)
CC1=C(C(=O)Nc2ccccc2Cl)C(c2cccc([N+](=O)[O-])c2)C(C(=O)Nc2ccccc2Cl)=C(C)N1,-12%,53%,11.8%,27%,67%,30.2%,-10%,51%,20.4%,11%,61%,1.9%,21%,80% (active),27.9%,13%,63%,13.3%
Nc1ccccc1N=Cc1ccccc1O,-12%,54%,66.2%,-4%,76% (active),41.2%,-8%,91% (active),0.4%,-18%,55%,22.8%,-12%,63%,5.85%,3%,80% (active),69.3%
O=NNc1nc(-c2ccccn2)nc2ccccc12,-7%,96% (active),96.5% (active),7%,99% (active),97.9% (active),-4%,97% (active),98.2% (active),-2%,92% (active),41.2%,-14%,98% (active),19.9%,1%,99% (active),98.5% (active)
N#CC1=C(N)OC(c2ccccc2)=C(C#N)C1c1ccccc1 (centres undefined),90% (active),99% (active),99.2% (active),97% (active),100% (active),99.5% (active),96% (active),100% (active),99.3% (active),98% (active),99% (active),99.2% (active),98% (active),99% (active),99.5% (active),97% (active),99% (active),99.3% (active)
COc1ccc(C(c2cc3c(cc2O)OCO3)N2CCCC2)c(OC)c1 (centres undefined),10%,96% (active),98.5% (active),0%,97% (active),98.2% (active),0%,97% (active),98.8% (active),-15%,76% (active),61.2%,5%,99% (active),97.8% (active),-3%,97% (active),96% (active)
CCCCCCCCCCCCCCC(C(=O)O)S(=O)(=O)O (centres undefined),0%,85% (active),98.9% (active),-1%,58%,99.7% (active),-3%,69%,87% (active),-2%,70% (active),95.7% (active),-4%,66%,99.6% (active),0%,83% (active),99.6% (active)
CCCc1nc2ccccc2c(=O)n1/N=C/c1ccccc1O,4%,-5%,44.2%,-1%,-1%,47.9%,4%,-1%,72.4% (active),-4%,-2%,53.8%,-2%,-2%,82.5% (active),-2%,2%,71% (active)
